Source: the supplement of paper PMC11732987, “Enantioselective OTUD7B fragment discovery through chemoproteomics screening and high-throughput optimisation” (Communications Chemistry, 2025)

Assays:
Test in all cases: log2 ratio of Biotin-Ahx-Ub-VS probe labelling (fragment/DMSO); higher = less target engagement (more negative = stronger competition), active = hit call of the paper (q ≤ 0.05, log2 ratio ≤ -1)
Conditions in all cases: compound concentration: 200 uM; treatment time: 3 h
[1] = molecular target: USP34 (UniProt Q70CQ2)
How it was run: (§1)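 Average log2 ratios of fragment over vehicle were obtained by unpaired t-test from global-median-normalised Spectronaut label-free quantities. Proteins with ≥2 unique peptides were included. HEK293T lysate (495 µg per sample) was treated in triplicate with fragment at 200 µM or vehicle for 3 h, then with Biotin-Ahx-Ub-VS at 0.5 µM final for 1 h, and labelled DUBs were NeutrAvidin-enriched and run by diaPASEF LC-MS/MS.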

[2] = molecular target: T1, USP36 (UniProt Q9P275)
T1 sequence (whole entry): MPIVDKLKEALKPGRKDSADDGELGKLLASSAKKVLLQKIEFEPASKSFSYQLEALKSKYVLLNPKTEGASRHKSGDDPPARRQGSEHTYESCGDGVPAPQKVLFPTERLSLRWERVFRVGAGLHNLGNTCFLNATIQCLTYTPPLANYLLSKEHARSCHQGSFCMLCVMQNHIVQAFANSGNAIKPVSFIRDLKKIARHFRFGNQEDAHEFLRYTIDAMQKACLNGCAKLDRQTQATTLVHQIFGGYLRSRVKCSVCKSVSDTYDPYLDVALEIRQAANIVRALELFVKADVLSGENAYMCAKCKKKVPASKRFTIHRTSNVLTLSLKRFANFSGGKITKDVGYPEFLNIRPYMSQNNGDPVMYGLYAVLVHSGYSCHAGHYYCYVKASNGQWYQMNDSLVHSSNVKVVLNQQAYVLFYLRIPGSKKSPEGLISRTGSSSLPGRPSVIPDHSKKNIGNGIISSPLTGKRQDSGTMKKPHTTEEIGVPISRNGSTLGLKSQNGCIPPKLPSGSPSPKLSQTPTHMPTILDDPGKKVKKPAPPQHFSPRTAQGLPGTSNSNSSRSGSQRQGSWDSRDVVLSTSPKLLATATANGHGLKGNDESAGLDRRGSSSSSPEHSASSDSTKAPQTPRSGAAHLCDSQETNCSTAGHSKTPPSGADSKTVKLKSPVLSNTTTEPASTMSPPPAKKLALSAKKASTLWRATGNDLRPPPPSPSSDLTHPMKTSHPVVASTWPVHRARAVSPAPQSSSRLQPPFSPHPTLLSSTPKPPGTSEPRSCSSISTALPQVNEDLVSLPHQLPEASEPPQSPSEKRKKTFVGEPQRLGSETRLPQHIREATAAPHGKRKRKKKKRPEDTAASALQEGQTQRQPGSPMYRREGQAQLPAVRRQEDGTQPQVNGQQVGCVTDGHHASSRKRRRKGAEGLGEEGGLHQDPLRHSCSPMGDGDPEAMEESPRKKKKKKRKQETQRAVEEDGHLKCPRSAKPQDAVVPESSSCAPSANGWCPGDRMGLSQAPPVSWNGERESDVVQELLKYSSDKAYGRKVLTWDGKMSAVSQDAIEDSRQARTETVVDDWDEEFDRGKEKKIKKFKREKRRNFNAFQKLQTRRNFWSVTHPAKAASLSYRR
How it was run: as §1

[3] = molecular target: T2, USP38 (UniProt Q8NB14)
T2 sequence (whole entry): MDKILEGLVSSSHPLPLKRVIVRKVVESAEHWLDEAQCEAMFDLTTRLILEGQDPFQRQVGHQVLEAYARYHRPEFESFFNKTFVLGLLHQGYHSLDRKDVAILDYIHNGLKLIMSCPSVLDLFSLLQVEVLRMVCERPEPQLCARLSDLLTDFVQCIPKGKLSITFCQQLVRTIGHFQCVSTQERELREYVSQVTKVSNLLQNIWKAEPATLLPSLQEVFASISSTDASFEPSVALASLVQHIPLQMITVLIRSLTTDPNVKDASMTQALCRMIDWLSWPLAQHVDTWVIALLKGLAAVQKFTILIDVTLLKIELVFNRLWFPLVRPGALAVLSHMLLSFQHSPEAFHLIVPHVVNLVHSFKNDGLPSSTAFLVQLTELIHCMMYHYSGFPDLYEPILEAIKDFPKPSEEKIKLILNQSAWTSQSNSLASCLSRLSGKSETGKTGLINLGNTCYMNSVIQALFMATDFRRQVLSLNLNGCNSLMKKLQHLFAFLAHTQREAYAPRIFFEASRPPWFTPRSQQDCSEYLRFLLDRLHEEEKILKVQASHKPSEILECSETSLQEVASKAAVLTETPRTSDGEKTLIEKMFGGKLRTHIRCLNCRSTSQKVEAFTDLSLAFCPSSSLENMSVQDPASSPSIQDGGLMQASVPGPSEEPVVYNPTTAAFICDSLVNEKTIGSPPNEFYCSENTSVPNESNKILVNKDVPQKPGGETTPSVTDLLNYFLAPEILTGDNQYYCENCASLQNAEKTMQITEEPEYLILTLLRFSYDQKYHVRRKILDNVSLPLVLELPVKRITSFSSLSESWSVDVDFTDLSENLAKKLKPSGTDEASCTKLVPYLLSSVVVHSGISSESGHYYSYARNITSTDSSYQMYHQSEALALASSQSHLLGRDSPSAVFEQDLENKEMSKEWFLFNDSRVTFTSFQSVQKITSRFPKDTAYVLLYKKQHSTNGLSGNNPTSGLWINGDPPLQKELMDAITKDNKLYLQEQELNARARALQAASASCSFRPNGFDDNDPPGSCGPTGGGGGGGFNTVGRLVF
How it was run: as §1

[4] = molecular target: T3, USP39 (UniProt Q53GS9)
T3 sequence (whole entry): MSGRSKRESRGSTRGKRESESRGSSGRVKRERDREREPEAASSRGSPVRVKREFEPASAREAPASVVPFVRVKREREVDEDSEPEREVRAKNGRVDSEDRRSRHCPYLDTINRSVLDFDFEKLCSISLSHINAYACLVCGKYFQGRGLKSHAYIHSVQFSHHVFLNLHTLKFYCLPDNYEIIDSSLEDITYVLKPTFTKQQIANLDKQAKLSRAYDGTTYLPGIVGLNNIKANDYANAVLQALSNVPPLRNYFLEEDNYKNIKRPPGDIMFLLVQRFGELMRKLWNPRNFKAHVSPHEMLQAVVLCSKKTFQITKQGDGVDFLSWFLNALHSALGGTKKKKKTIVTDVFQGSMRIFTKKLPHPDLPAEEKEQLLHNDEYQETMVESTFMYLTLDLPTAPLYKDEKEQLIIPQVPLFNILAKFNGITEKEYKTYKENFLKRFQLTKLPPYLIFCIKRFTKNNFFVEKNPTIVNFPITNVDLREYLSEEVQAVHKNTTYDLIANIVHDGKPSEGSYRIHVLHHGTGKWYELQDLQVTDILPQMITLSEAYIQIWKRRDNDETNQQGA
How it was run: as §1

[5] = molecular target: T4, USP4 (UniProt Q13107)
T4 sequence (whole entry): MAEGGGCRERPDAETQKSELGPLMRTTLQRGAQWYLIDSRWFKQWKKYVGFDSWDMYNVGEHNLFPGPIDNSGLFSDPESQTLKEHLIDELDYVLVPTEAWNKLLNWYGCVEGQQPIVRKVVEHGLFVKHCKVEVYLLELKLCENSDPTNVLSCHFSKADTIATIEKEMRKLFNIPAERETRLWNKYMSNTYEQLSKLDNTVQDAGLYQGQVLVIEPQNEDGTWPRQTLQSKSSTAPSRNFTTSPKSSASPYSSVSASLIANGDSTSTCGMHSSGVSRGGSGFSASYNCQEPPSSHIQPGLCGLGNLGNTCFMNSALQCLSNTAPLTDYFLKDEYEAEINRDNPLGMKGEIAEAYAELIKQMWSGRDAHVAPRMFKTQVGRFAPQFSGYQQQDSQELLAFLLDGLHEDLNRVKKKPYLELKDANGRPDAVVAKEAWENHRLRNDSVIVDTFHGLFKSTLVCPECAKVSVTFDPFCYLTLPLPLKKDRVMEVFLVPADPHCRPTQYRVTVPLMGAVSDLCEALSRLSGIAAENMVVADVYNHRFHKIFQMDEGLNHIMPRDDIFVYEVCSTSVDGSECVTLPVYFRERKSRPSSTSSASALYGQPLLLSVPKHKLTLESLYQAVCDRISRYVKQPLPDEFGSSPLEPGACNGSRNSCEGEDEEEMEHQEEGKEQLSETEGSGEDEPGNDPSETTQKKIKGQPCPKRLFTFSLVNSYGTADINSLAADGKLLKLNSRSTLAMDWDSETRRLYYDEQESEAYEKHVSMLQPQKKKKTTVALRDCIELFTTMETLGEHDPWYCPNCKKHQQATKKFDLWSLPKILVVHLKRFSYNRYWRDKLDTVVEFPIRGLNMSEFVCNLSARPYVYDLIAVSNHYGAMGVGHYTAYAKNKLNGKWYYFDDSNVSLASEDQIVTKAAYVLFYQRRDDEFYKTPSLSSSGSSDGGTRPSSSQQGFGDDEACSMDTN
How it was run: as §1

Measured: log2 ratio of Biotin-Ahx-Ub-VS probe labelling

USP34, sequence (Q70CQ2 whole entry, the tested form may be a part): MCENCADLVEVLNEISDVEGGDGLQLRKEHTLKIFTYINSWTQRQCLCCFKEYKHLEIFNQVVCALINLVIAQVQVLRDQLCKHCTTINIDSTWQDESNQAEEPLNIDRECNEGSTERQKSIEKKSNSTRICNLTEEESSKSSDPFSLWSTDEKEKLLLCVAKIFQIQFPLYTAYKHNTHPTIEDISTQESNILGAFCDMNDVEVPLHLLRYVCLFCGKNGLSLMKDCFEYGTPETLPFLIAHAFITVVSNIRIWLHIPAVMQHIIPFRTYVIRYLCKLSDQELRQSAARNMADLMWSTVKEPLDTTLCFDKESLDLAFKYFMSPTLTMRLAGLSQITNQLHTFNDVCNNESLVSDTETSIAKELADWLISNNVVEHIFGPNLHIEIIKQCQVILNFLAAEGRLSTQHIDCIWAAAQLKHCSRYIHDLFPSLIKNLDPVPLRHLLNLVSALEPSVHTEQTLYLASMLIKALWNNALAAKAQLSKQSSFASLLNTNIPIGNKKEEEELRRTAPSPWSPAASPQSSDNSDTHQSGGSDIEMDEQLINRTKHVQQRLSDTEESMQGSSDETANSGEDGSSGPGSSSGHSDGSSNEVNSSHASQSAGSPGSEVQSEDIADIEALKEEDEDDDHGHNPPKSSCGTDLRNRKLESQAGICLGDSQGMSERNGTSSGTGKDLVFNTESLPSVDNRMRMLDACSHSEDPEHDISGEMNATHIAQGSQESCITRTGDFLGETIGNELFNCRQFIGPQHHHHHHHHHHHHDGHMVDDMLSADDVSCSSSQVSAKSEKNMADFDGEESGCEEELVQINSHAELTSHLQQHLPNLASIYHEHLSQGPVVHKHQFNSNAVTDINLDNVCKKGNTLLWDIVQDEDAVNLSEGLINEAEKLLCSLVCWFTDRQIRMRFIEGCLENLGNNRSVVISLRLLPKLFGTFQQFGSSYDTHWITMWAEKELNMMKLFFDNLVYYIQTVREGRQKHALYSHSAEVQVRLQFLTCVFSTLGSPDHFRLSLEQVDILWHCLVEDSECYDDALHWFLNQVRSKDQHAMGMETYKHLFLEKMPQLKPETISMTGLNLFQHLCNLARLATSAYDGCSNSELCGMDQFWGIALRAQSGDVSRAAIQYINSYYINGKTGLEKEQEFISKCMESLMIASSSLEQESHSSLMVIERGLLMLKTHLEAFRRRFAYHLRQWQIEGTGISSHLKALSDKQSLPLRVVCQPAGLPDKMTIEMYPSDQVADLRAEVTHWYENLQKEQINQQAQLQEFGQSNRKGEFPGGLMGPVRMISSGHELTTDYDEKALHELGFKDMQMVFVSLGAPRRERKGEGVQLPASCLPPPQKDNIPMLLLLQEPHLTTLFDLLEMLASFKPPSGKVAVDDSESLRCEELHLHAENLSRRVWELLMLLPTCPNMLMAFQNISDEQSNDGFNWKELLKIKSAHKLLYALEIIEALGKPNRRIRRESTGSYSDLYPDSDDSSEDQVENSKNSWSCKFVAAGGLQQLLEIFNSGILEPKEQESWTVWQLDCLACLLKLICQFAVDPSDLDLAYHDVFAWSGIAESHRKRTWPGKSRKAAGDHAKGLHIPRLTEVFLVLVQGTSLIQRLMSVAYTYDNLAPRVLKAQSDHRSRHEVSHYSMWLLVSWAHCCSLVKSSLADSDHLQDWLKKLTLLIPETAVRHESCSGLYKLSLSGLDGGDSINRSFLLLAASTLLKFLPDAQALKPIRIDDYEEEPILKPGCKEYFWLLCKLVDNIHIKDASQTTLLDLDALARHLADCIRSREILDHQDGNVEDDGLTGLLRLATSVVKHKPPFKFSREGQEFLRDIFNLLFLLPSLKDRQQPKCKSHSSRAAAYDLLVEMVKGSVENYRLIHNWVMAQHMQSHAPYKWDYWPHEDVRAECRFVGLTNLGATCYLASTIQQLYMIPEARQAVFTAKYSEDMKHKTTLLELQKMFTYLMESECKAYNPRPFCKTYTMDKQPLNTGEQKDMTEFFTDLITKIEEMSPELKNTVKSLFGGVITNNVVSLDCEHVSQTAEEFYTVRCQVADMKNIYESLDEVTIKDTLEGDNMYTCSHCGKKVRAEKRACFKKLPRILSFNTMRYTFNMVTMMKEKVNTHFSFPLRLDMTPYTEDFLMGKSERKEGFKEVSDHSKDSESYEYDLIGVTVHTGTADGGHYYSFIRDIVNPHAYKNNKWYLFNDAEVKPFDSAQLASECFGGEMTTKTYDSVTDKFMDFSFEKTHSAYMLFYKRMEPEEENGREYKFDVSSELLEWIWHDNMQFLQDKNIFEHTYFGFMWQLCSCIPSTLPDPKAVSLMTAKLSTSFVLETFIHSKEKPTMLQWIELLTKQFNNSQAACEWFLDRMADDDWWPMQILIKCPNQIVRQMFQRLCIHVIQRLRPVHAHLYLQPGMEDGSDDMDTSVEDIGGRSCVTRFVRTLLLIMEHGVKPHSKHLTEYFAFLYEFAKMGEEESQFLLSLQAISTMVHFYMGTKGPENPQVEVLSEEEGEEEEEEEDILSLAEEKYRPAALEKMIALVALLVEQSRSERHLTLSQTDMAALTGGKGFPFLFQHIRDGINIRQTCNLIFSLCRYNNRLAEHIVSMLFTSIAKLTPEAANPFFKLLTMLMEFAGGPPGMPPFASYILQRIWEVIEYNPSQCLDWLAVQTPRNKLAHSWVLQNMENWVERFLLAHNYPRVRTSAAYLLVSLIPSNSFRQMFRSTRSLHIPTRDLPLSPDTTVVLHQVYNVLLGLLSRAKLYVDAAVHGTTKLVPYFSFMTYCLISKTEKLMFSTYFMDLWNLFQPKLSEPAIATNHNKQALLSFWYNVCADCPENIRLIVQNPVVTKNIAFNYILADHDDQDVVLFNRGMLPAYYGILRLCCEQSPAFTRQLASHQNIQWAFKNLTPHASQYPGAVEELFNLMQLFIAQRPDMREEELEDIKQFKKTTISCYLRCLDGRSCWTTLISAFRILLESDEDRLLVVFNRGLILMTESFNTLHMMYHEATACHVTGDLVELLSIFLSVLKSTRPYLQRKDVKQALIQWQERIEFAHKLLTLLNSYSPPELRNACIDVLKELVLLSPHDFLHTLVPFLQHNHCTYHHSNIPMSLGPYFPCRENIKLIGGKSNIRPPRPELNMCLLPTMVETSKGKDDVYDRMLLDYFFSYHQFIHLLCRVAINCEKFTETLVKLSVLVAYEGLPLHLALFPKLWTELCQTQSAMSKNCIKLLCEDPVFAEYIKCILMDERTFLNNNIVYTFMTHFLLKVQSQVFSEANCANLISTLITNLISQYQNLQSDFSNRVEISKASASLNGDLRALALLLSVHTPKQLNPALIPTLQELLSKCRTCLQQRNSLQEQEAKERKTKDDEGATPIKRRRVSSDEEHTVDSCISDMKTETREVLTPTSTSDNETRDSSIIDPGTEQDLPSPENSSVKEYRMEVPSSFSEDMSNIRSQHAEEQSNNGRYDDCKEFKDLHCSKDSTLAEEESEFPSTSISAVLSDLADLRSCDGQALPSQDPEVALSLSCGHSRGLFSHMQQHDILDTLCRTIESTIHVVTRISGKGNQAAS

Cl.O=C(CCl)N1CCc2ncncc2C1
inactive: [1] -0.136 | [2] 0.0811 | [3] -0.0489 | [4] 0.321 | [5] -0.201
